According to PubChem BioAssay (EPA / NIEHS):
Several values for one entry are separate records, joined by “and”; a condition that tells them apart may be missing. Identical values can stand only once. Activity calls are given as the source filed them. The calls were made as follows: active = hit-call score of the fitted dose curve at least 0.9, where 1 is the maximum; inactive = score below 0.9.

Assays:
Details in all cases: mRNA level, 48 h; actives raise or lower the signal
[1] = read-out: adenosine kinase (ADK) gene, ADK (gene 132); test: LTEA_HepaRG_ADK: Life Technologies and Expression Analysis (LTEA) Assay for adenosine kinase (ADK) gene using HepaRG (AID 2283471)
How it was run: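 Differentiated HepaRG cells dosed 48 h in serum-free induction medium, 0.5% DMSO vehicle, eight half-log concentrations from 100 uM, in duplicate. ADK mRNA by TaqMan qRT-PCR normalised to ACTB, GAPDH, POLR2A; bidirectional fit versus DMSO.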

[2] = read-out: Alpha-fetoprotein (AFP) gene, AFP (gene 174); test: LTEA_HepaRG_AFP: Life Technologies and Expression Analysis (LTEA) Assay for Alpha-fetoprotein (AFP) gene using HepaRG (AID 2283472)
How it was run: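 Measures AFP mRNA change in HepaRG after 48 h chemical exposure (8 half-log concentrations, highest 100 uM, 0.5% DMSO). Fold change relative to DMSO, fitted in both directions.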

BCL2L11 (gene 10018) = test: LTEA_HepaRG_BCL2L11: Life Technologies and Expression Analysis (LTEA) Assay for Bcl-2 (BCL2L11) gene using HepaRG (AID 2283473)
How it was run: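 Differentiated human HepaRG cells in serum-free induction medium were exposed in duplicate for 48 h to eight concentrations (top 100 uM, half-log steps, 0.5% DMSO). BCL2L11 mRNA was quantified by TaqMan qRT-PCR, normalized to ACTB/GAPDH/POLR2A, bidirectional fit versus DMSO.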

[3] = read-out: Apolipoprotein A-V (APOA5) gene, APOA5 (gene 116519); test: LTEA_HepaRG_APOA5: Life Technologies and Expression Analysis (LTEA) Assay for Apolipoprotein A-V (APOA5) gene using HepaRG (AID 2283474)
How it was run: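 Differentiated human HepaRG cells were exposed in duplicate for 48 h to eight half-log concentrations from 100 uM in 0.5% DMSO. APOA5 mRNA was quantified by TaqMan qRT-PCR, normalized to ACTB, GAPDH and POLR2A, and fitted bidirectionally against DMSO.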

[4] = read-out: Apoptosis regulator Bcl-2 (Homo sapiens) (UniProt P10415); test: LTEA_HepaRG_BCL2: Life Technologies and Expression Analysis (LTEA) Assay for Bcl-2 gene using HepaRG (AID 2283475)
How it was run: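 Each chemical was tested in duplicate on HepaRG cultures held in serum-free induction medium for 48 h, highest concentration 100 uM with half-log dilutions. Transcript levels came from multiplexed qRT-PCR, normalised to housekeeping genes; activity was scored in either direction relative to DMSO.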

[5] = read-out: Bcl-2 (BID) gene, BID (gene 637); test: LTEA_HepaRG_BID: Life Technologies and Expression Analysis (LTEA) Assay for Bcl-2 (BID) gene using HepaRG (AID 2283476)
How it was run: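 Assay used HepaRG hepatic cells treated 48 h in serum-free medium with half-log dilutions from 100 uM. Endpoint: BID mRNA, qRT-PCR, normalized to ACTB/GAPDH/POLR2A.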

Caspase-3 (Homo sapiens) = Caspase-3 (Homo sapiens) (UniProt P42574); test: LTEA_HepaRG_CASP3: Life Technologies and Expression Analysis (LTEA) Assay for cysteine-aspartic acid protease (CASP3) using HepaRG (AID 2283477)
How it was run: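 Differentiated human HepaRG cells in serum-free induction medium were exposed 48 h to 8-point half-log concentrations from 100 uM (0.5% DMSO vehicle). CASP3 mRNA was measured by qRT-PCR, normalised to ACTB, GAPDH and POLR2A, with bidirectional fitting against DMSO.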

[6] = read-out: Cytochrome P450 (CYP24A1), CYP24A1 (gene 1591); test: LTEA_HepaRG_CYP24A1: Life Technologies and Expression Analysis (LTEA) Assay for Cytochrome P450 (CYP24A1) using HepaRG (AID 2283478)
How it was run: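 Differentiated HepaRG cells, pre-cultured 48 h, were exposed in duplicate for 48 h in serum-free induction medium to 8 half-log concentrations (top 100 uM, 0.5% DMSO). CYP24A1 mRNA was quantified by TaqMan qRT-PCR, normalized to ACTB/GAPDH/POLR2A, fitted bidirectionally versus DMSO.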

[7] = read-out: Cytochrome P450 (CYP1A2), CYP1A2 (gene 1544); test: LTEA_HepaRG_CYP1A2: Life Technologies and Expression Analysis (LTEA) Assay for Cytochrome P450 (CYP1A2) using HepaRG (AID 2283479)
How it was run: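 Differentiated human HepaRG cells in serum-free induction medium were exposed in duplicate for 48 h to 8-point half-log concentrations up to 100 uM in 0.5% DMSO. CYP1A2 mRNA measured by qRT-PCR, normalized to ACTB, GAPDH, POLR2A; bidirectional fit vs DMSO.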

[8] = read-out: cysteine-aspartic acid protease (CASP8), CASP8 (gene 841); test: LTEA_HepaRG_CASP8: Life Technologies and Expression Analysis (LTEA) Assay for cysteine-aspartic acid protease (CASP8) using HepaRG (AID 2283480)
How it was run: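 CASP8 transcript measured by TaqMan qRT-PCR with ACTB/GAPDH/POLR2A normalization, after 48 h chemical exposure of HepaRG cells in serum-free induction medium. Eight concentrations, top 100 uM, half-log steps, 0.5% DMSO vehicle; fits in both directions versus DMSO.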

Measured: AC50

Sequence of Apoptosis regulator Bcl-2 (Homo sapiens) (P10415 whole entry, looked up): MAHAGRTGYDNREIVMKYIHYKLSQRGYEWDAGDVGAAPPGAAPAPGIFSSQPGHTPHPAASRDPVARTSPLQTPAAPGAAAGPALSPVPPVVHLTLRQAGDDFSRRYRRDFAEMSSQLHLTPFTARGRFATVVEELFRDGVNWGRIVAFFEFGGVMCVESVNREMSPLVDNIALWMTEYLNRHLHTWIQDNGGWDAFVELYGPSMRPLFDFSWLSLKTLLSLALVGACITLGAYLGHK
Sequence of Caspase-3 (Homo sapiens) (P42574 whole entry, looked up): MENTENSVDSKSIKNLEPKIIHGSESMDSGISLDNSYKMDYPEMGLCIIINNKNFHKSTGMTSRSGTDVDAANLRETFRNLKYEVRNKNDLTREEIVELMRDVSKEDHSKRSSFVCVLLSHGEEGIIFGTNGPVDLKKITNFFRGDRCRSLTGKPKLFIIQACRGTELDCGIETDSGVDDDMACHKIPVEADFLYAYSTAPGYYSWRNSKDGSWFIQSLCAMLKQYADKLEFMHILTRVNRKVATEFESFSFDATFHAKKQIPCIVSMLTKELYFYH

CCc1nn(C)c(C(=O)NCc2ccc(C(C)(C)C)cc2)c1Cl
active: [1] 35.8 µM | [2] 0.965 µM | BCL2L11 (gene 10018) 636 nM | [3] 0.5 µM | [4] 0.822 µM | [5] 50 µM | Caspase-3 (Homo sapiens) 16.1 µM | [7] 0.866 µM | [8] 35.8 µM
inactive: [6]

COc1nc(NC(C)C)nc(NC(C)C)n1
active: [7] 44.9 µM
inactive: [1] | [2] | BCL2L11 (gene 10018) | [3] | [4] | [5] | Caspase-3 (Homo sapiens) | [6] | [8]

CCNc1nc(Cl)nc(NCC)n1
inactive: [1] | [2] | BCL2L11 (gene 10018) | [3] | [4] | [5] | Caspase-3 (Homo sapiens) | [6] | [8]
active: [7] 50 µM

CCOC(=O)C(Cl)Cc1cc(-n2nc(C)n(C(F)F)c2=O)c(F)cc1Cl (stereo not drawn)
inactive: [1] | [2] | BCL2L11 (gene 10018) | [3] | [4] | [5] | Caspase-3 (Homo sapiens) | [6] | [7] | [8]

CCCCNC(=O)n1c(NC(=O)OC)nc2ccccc21
active: [7] 20.7 µM
inactive: [1] | [2] | BCL2L11 (gene 10018) | [3] | [4] | [5] | Caspase-3 (Homo sapiens) | [6] | [8]

CCNc1nc(Cl)nc(NC(C)C)n1
active: [7] 50 µM
inactive: [1] | [2] | BCL2L11 (gene 10018) | [3] | [4] | [5] | Caspase-3 (Homo sapiens) | [6] | [8]

CC(C)C1(C)N=C(c2nc3ccccc3cc2C(=O)O)NC1=O (stereo not drawn)
inactive: [1] | [2] | BCL2L11 (gene 10018) | [3] | [4] | [5] | Caspase-3 (Homo sapiens) | [6] | [8]
active: [7] 28.7 µM

CC1COC(Cn2cncn2)(c2ccc(Oc3ccc(Cl)cc3)cc2Cl)O1 (stereo not drawn)
active: [2] 11 µM | [3] 12.8 µM | [4] 12.8 µM | [5] 12 µM | [6] 50 µM
inactive: [1] | BCL2L11 (gene 10018) | Caspase-3 (Homo sapiens) | [7] | [8]

OC(c1ccc(Cl)cc1)(c1cncnc1)c1ccccc1Cl (stereo not drawn)
active: [2] 80 µM | [3] 72.9 µM | [4] 75.1 µM | [7] 86.6 µM | [8] 50 µM
inactive: [1] | BCL2L11 (gene 10018) | [5] | Caspase-3 (Homo sapiens) | [6]

CC(C)Oc1cc(-n2nc(C(C)(C)C)oc2=O)c(Cl)cc1Cl
active: [2] 47.2 µM | [3] 32.4 µM | [4] 81.1 µM
inactive: [1] | BCL2L11 (gene 10018) | [5] | Caspase-3 (Homo sapiens) | [6] | [8]

COC(=O)C=C(C)OP(=O)(OC)OC
inactive: [1] | [2] | BCL2L11 (gene 10018) | [4] | [5] | Caspase-3 (Homo sapiens) | [6] | [7] | [8]

CCOP(=S)(OCC)SCn1c(=O)oc2cc(Cl)ccc21
active: [7] 75.3 µM
inactive: [1] | [2] | BCL2L11 (gene 10018) | [3] | [4] | [5] | Caspase-3 (Homo sapiens) | [6] | [8]

CON(C)C(=O)Nc1ccc(Cl)c(Cl)c1
active: [2] 74.2 µM | [7] 29.8 µM
inactive: [1] | BCL2L11 (gene 10018) | [3] | [4] | [5] | Caspase-3 (Homo sapiens) | [6] | [8]

COc1cnc(OC)n2nc(NS(=O)(=O)c3c(OCC(F)F)cccc3C(F)(F)F)nc12
active: [2] 50 µM
inactive: [1] | BCL2L11 (gene 10018) | [3] | [4] | [5] | Caspase-3 (Homo sapiens) | [6] | [7] | [8]

CCCC1COC(Cn2cncn2)(c2ccc(Cl)cc2Cl)O1 (stereo not drawn)
active: [2] 24 µM | [3] 47.4 µM | [4] 33.7 µM | [7] 50 µM
inactive: [1] | BCL2L11 (gene 10018) | [5] | Caspase-3 (Homo sapiens) | [6] | [8]

CNC(=S)S
active: [7] 50 µM
inactive: [1] | [2] | BCL2L11 (gene 10018) | [3] | [4] | [5] | Caspase-3 (Homo sapiens) | [6] | [8]

Cc1c(F)c(F)c(COC(=O)C2C(/C=C(\Cl)C(F)(F)F)C2(C)C)c(F)c1F (stereo not drawn)
inactive: [1] | [2] | BCL2L11 (gene 10018) | [3] | [4] | [5] | Caspase-3 (Homo sapiens) | [6] | [7] | [8]

C=CC1(C)OC(=O)N(c2cc(Cl)cc(Cl)c2)C1=O (stereo not drawn)
inactive: [1] | [2] | BCL2L11 (gene 10018) | [3] | [4] | [5] | Caspase-3 (Homo sapiens) | [6] | [8]
active: [7] 18.8 µM

CCCCC(CC)COC(=O)c1ccccc1C(=O)OCC(CC)CCCC (stereo not drawn)
active: [7] 50 µM
inactive: [1] | [2] | BCL2L11 (gene 10018) | [3] | [4] | [5] | Caspase-3 (Homo sapiens) | [6] | [8]

COC(=O)c1ccccc1C(=O)OC
inactive: [1] | [2] | BCL2L11 (gene 10018) | [3] | [4] | [5] | Caspase-3 (Homo sapiens) | [6] | [7] | [8]

COC(=O)C(C)Oc1ccc(Oc2ccc(Cl)cc2Cl)cc1 (stereo not drawn)
inactive: [1] | BCL2L11 (gene 10018) | [3] | [5] | Caspase-3 (Homo sapiens) | [6] | [7] | [8]
active: [2] 79.6 µM | [4] 50 µM

CS/C(C)=N/OC(=O)N(C)SN(C)C(=O)O/N=C(\C)SC
inactive: [1] | [2] | BCL2L11 (gene 10018) | [3] | [4] | [5] | Caspase-3 (Homo sapiens) | [6] | [7] | [8]

C#CCOS(=O)OC1CCCCC1Oc1ccc(C(C)(C)C)cc1 (stereo not drawn)
active: [1] 30.1 µM | [2] 29.5 µM | [4] 81.7 µM | [5] 11.4 µM | Caspase-3 (Homo sapiens) 29 µM | [8] 31.3 µM
inactive: BCL2L11 (gene 10018) | [3] | [6] | [7]

N#CC(CCc1ccc(Cl)cc1)(Cn1cncn1)c1ccccc1 (stereo not drawn)
active: [2] 15.8 µM | [3] 50 µM | [4] 66.7 µM | [7] 85.6 µM
inactive: [1] | BCL2L11 (gene 10018) | [5] | Caspase-3 (Homo sapiens) | [6] | [8]

CO/C=C(/C(=O)OC)c1ccccc1Oc1cc(Oc2ccccc2C#N)ncn1
inactive: [1] | [5] | Caspase-3 (Homo sapiens) | [6] | [8]
active: [2] 37.9 µM and 69.5 µM and 25.5 µM | BCL2L11 (gene 10018) 84.5 µM and 73.8 µM and 84.6 µM | [3] 91.8 µM and 78 µM and 74.3 µM | [4] 86.3 µM and 85.9 µM and 86.9 µM | [7] 84.5 µM and 65.9 µM and 66.5 µM

CCCCNC(=O)OCC#CI
inactive: [2] | BCL2L11 (gene 10018) | [3] | [4] | [5] | Caspase-3 (Homo sapiens) | [6] | [8]
active: [1] 50 µM | [7] 31.1 µM
